Rows were chosen to be rich in hits. Some 19% of all compounds tested hit in one or more screens of this group.
TDP1 block: inhibitors of human tyrosyl-DNA phosphodiesterase TDP1; Q9NUW8; recombinant TDP1, AlphaScreen DNA substrate cleavage; Potency, µM (highest dose often 130 µM), usual class: inhibitors; 350,000 tested, 0.28% active; also: nearly all actives have a fitted effect of over 40% in size
Target sequence (Q9NUW8 whole entry, looked up): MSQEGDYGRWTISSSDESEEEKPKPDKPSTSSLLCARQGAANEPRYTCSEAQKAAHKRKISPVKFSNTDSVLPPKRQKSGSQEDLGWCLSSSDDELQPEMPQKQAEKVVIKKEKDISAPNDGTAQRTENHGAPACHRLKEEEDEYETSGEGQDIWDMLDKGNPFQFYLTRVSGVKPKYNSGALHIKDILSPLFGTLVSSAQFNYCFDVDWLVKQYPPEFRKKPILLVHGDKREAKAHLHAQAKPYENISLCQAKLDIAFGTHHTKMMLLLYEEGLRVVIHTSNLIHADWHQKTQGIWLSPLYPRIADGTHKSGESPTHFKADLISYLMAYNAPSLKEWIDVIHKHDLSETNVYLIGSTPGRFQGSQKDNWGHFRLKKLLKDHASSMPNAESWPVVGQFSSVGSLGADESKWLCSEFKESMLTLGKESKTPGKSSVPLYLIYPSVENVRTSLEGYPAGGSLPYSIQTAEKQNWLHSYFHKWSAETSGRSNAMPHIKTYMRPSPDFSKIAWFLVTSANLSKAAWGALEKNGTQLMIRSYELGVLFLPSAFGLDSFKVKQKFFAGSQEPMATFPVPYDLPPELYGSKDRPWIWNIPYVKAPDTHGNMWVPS
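Recombinant human Tdp1 (E. coli-expressed, 1 nM final) preincubated with compounds 15 min at room temperature, then 5'-biotin/3'-phosphotyrosine-FITC DNA substrate (15 nM final) added for 5 min. AlphaScreen beads (10 ug/ml final) added 10 min; cleavage lowers signal.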
TGFb SMAD3 inh: TGF-b pathway inhibition | HepG2 CAGA-GFP TGF-b/SMAD3 reporter, GFP fluorescence, 18 h; TGF-beta stimulated, 500 pg/mL final | Potency, µM (top dose mostly 46.1 µM), actives largely listed as inhibitors | 410,000 tested, 1.2% active | AID 588855; also: nearly all actives have a fitted effect of over 65% in size
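Inhibition was scored as loss of TGF-beta-induced (500 pg/mL final, 18 hours, 37 degrees C) GFP in HEPG2 cells carrying a CAGA-GFP reporter, in DMEM with 1% FBS. Well GFP was summed per cell; Activity was normalised to unstimulated and stimulated DMSO wells, then concentration-response fitting.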
HepG2 tox: HepG2 cytotoxicity, counter-screen for TGF-b inhibitors; HepG2 CAGA-GFP viability, ATP luminescence, 18 h; Potency, µM (doses to about 46.1 µM), usual class: cytotoxic; 410,000 tested, 0.76% active
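CellTiter-Glo luminescence gave cytotoxicity after 18 hours at 37 degrees C. The cells were HepG2 CAGA-GFP in 1% FBS DMEM, stimulated with 500 pg/mL TGF-beta after compound addition. %Activity was normalised to no-cell wells (complete cell-killing) and DMSO (no toxicity), and curves were fitted and classified.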
DT40 TDP1 no CPT: qHTS for Inhibitors of human tyrosyl-DNA phosphodiesterase 1 (TDP1): qHTS in cells in absence of CPT | 420,000 tested, 15% active | DT40 Tdp1-/- hTDP1 cells, no CPT, ATP luminescence, 48 h | Potency, µM (highest dose often 46.2 µM), most hits filed as inhibitors; also: nearly all actives have a fitted effect of over 55% in size
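Growth of hTDP1-complemented DT40 Tdp1-knockout cells is measured by ATP luminescence after at least 48 hr compound exposure at 37 °C, with DMSO substituting for the 20 nM CPT used in the parallel screen.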
DT40 TDP1 CPT: growth inhibition of DT40 Tdp1-/-;hTDP1 cells with camptothecin (screen for TDP1 inhibitors); Potency, µM (doses to about 46.2 µM), most hits filed as inhibitors; AID 686979; chicken DT40 Tdp1-/-;hTDP1 cells + 20 nM CPT, ATP luminescence, 48 h; 420,000 tested, 12% active; also: nearly all actives have a fitted effect of over 55% in size
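Chicken DT40 Tdp1-/- cells complemented with human TDP1, 400 cells/well, exposed to compounds plus 20 nM camptothecin for at least 48 h at 37 C; viability read as ATP content by CellTiter-Glo luminescence.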
IL-1B inflam inh: inhibitors of inflammasome signaling (IL-1 beta secretion); THP-1 LPS/ATP IL-1B secretion, AlphaLISA, 16 h; active compounds read low; activity change, % at 57.5 µM; 360,000 tested, 4.7% active; AID 743279; in the data active = activity change below about -50%; inconclusive = mostly about -30% to -49%
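THP-1 cells pretreated 1 hr with compounds (up to 57.5 uM final), then stimulated with LPS (250 ng/mL final) plus ATP (1.25 mM final); secreted IL-1B measured by AlphaLISA after 16 hr, decreased signal indicating inhibition.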
Each line names hits and unclear results; the compound was inactive in the other large screens. Unless noted, calls follow the shape of the dose curve; as a rule, active = well fitted curve in the direction sought with a large enough effect; inconclusive = small, poorly fitted or top-dose-only effect, or another doubt; inactive = no such curve, though single readings can be large; an effect the other way counts as inactive or inconclusive.

COC(=O)c1sc(N2C(=O)c3oc4ccc(C)cc4c(=O)c3C2c2ccc(O)c(OC)c2)nc1C (stereo not drawn)	DT40 TDP1 no CPT inconclusive, DT40 TDP1 CPT inconclusive (no result: IL-1B inflam inh)
CCc1ccccc1NC(=O)c1sc2nc3n(c(=O)c2c1C)CCC3	DT40 TDP1 no CPT inconclusive (no result: IL-1B inflam inh)
N#Cc1ccccc1NC(=O)Cn1cnc2onc(-c3cccc(F)c3)c2c1=O	none (no result: IL-1B inflam inh)
COc1ccc(-c2n[nH]c(C)c2-c2cc(OC)ccc2O)cc1	DT40 TDP1 no CPT inconclusive, DT40 TDP1 CPT inconclusive
COc1ccc(-c2cc(C)no2)cc1S(=O)(=O)N(C)c1cccc(C)c1	DT40 TDP1 no CPT inconclusive
C#CCN(Cc1ccco1)C(=O)c1ccc(OC2CCN(Cc3ccccn3)CC2)cc1	DT40 TDP1 no CPT inconclusive, DT40 TDP1 CPT 18µM (no result: TDP1 block)
COc1ccc(NC(=O)c2c(NC(=O)COc3ccccc3)sc3c2CCC(C)C3)cc1 (stereo not drawn)	none (no result: TDP1 block, IL-1B inflam inh)
O=C(NCCN1CCN(c2ccccc2F)CC1)c1cccn2c(=O)c3ccccc3nc12	DT40 TDP1 no CPT 16.4µM, DT40 TDP1 CPT inconclusive
COc1ccc(N(Cc2cc(=O)[nH]c3ccccc23)C(=O)C(C)C)cc1	none (no result: TDP1 block)
COc1ccccc1-c1nn(CCC(=O)Nc2ccc(C)cc2)c2nc(C)cc(C)c12	DT40 TDP1 no CPT 13µM, DT40 TDP1 CPT inconclusive (no result: IL-1B inflam inh)
Cc1ccc(C)c(Nc2nn3c(=O)c4ccc(C(=O)NC5CCCCC5)cc4nc3s2)c1	DT40 TDP1 no CPT 8.2µM, DT40 TDP1 CPT 7.3µM (no result: IL-1B inflam inh)
Cc1c(C(=O)Nc2nc3ccccc3[nH]2)oc2ccccc12	DT40 TDP1 no CPT 23µM, DT40 TDP1 CPT 21µM
COc1cccc(NC(=O)CN(C)C(=O)c2ccc(Cl)c(S(=O)(=O)N3CCCCCC3)c2)c1	DT40 TDP1 no CPT 14.6µM, DT40 TDP1 CPT inconclusive
COc1ccc(-c2cnc(C)o2)cc1S(=O)(=O)Nc1c(C)cc(C)cc1C	DT40 TDP1 no CPT 23µM, DT40 TDP1 CPT 16µM (no result: IL-1B inflam inh)
Cc1cccc(-n2ncc(C(=O)NC3CCCC3)c2C2CCN(C(=O)OC(C)(C)C)CC2)c1	DT40 TDP1 no CPT inconclusive, DT40 TDP1 CPT inconclusive
CC(=O)Nc1cccc(NC(=O)c2cccc(-c3ccc(O)cc3)c2)c1	DT40 TDP1 no CPT inconclusive, DT40 TDP1 CPT inconclusive
Cc1ccc(C)c(N2CCN(C(=O)C(Cc3ccccc3)n3cccc3)CC2)c1 (stereo not drawn)	TGFb SMAD3 inh inconclusive, DT40 TDP1 no CPT 23.1µM, DT40 TDP1 CPT 23.1µM
COc1ccc(Br)cc1C(=O)Nc1ccc(Cc2ccncc2)cc1	DT40 TDP1 no CPT inconclusive, DT40 TDP1 CPT inconclusive, IL-1B inflam inh inconclusive (no result: TDP1 block)
Cc1ccc(Cl)cc1N1CCN(C(=O)c2cn(C)c3ccc(S(=O)(=O)N4CCCCC4)cc3c2=O)CC1	none (no result: IL-1B inflam inh)
CCN(CC)CCCCn1c(-c2ccccc2)nc2c(NCCOC)nc(C)nc21	none (no result: TGFb SMAD3 inh, HepG2 tox, DT40 TDP1 no CPT, DT40 TDP1 CPT, IL-1B inflam inh)
Cc1ccc(-c2cc(C(=O)N3CCCCC3)c3ccccc3n2)cc1C	TGFb SMAD3 inh inconclusive, DT40 TDP1 no CPT 23µM, DT40 TDP1 CPT 16µM
CN(C)C(=O)CN1C(=O)NC2(CCCc3ccccc32)C1=O (stereo not drawn)	none
Cc1ccc(NC(=O)CNCc2ccc(Cl)cc2Cl)cc1S(=O)(=O)N(C)C	DT40 TDP1 no CPT 18µM, DT40 TDP1 CPT inconclusive
Cc1ccc(SSc2cc(C)ccc2N)c(N)c1	TGFb SMAD3 inh inconclusive, DT40 TDP1 no CPT 8.2µM, DT40 TDP1 CPT 7.3µM, IL-1B inflam inh -108
CC(C)OCCCNC(=O)CSc1c2c(nc3ccc(Cl)cc13)CCCC2	TGFb SMAD3 inh 11µM, DT40 TDP1 no CPT 23µM, DT40 TDP1 CPT inconclusive (no result: IL-1B inflam inh)
O=C(NCc1ccc(Cl)cc1)C1CCCN(c2cnccn2)C1 (stereo not drawn)	DT40 TDP1 no CPT inconclusive

Screening data: PubChem BioAssay, National Center for Advancing Translational Sciences (NCATS)
